High-throughput results as filed in PubChem.
MITF inh: MITF inhibitors, primary screen, biochemical, AlphaScreen, human; Microphthalmia-associated transcription factor (Homo sapiens), O75030; inhibition, % at 2.6 µM; AlphaScreen MITF homodimerization, bead proximity signal; actives 0.91% (n = 650,000); in the data active = inhibition above about 50%;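 note: 0% = vehicle wells with protein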
GPR151 activ: activators of human GPR151, primary screen, cell-based, PathHunter beta-arrestin, luminescence; activation, % at 11.2 µM; AID 1508602, 2020; G-protein coupled receptor 151 (Homo sapiens), Q8TDV0; actives 1% (n = 650,000); PathHunter beta-arrestin GPR151 cells; in the data active = activation above about 4.9%;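 note: 0% = median of compound wells and 100% = cells with positive control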
FBW7 activator: FBW7 E3 ligase activators, primary screen, biochemical, AlphaScreen, human; actives 0.13% (n = 650,000); F-box/WD repeat-containing protein 7 (Homo sapiens), Q969H0; AlphaScreen FBW7–phospho-cyclin E peptide binding, activator screen; normalized activity (activation), % at 26.1 µM; in the data active = normalized activity above about 1.9%;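 note: purified mutant Fbw7 with reduced substrate affinity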
Target sequence (Q969H0 whole entry, looked up): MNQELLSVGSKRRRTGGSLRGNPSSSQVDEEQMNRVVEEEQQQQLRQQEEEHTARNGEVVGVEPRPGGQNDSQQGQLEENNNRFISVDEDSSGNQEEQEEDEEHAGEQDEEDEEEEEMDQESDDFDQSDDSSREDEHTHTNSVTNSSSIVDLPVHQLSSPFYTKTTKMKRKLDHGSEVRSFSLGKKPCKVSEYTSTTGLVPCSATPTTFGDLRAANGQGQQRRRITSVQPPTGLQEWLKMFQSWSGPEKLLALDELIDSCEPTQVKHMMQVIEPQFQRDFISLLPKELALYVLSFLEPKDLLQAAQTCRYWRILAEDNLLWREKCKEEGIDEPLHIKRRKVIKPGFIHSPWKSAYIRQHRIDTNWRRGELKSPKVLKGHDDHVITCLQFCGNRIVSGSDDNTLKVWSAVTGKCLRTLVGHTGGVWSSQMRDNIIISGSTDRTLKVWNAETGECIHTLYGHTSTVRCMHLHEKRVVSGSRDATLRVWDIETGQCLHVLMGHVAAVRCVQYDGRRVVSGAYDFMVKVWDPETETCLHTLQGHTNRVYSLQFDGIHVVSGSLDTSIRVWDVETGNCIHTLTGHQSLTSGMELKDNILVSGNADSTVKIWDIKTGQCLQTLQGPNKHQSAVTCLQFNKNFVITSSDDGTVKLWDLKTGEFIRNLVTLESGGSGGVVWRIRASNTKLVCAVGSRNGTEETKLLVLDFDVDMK
TEAD-YAP block: TEAD-YAP interaction inhibition, primary screen, TEAD-YAP interaction inhibitor project, luminescence, HEK-TIYL cells; TEAD-Gal4/YAP UAS-luciferase luminescence; inhibition, % at 9.12 µM; actives 1.4% (n = 640,000); AID 1259422, 2018; in the data active = inhibition above about 32%;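 note: 0% = median of test compound wells and 100% = reference inhibitor wells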
MITF confirm: MITF inhibitors, retest of hits, confirmation, biochemical, AlphaScreen, triplicate; AlphaScreen MITF homodimerization, biotin/His-MITF beads; inhibition, % at 2.6 µM; AID 1259372, 2018; shares compounds with MITF inh; actives 16% (n = 4,700);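 active = inhibition above a cutoff derived from the DMSO control wells, cut at about 28% in these data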;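 note: 0% = MITF dimer wells with DMSO only; inhibitors lower the bead chemiluminescence by keeping MITF from dimerizing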
AlphaScreen DR: AlphaScreen optical interference compounds, dose response, counter-screen, biochemical, HTS; IC50, µM; shares compounds with MITF inh; actives 6% (n = 480); AlphaScreen optical interference counterscreen, cell-free; AID 1259373, 2018; call rule not given here
AS interf ctr: AlphaScreen optical interference compounds, counter-screen for MITF inhibitor project, biochemical, triplicate | shares compounds with MITF inh | LysRS AlphaScreen counterscreen, signal interference | inhibition, % at 2.6 µM | actives 7.6% (n = 4,700) | AID 1259376, 2018;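 active = inhibition above a cutoff derived from the DMSO control wells, cut at about 30% in these data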
The depositor's hits bear a star; nt = not tested or not shown. The list is not random: actives were taken first. Their share in the collection is about 3.5%.

SMILES | MITF inh | GPR151 activ | FBW7 activator | TEAD-YAP block | MITF confirm | AS interf ctr | others
FC(F)(F)c1ccccc1CN1CCN(c2ncccn2)CC1 | 51* | 1 | 0 | 7 | 15 | 7
COc1ccccc1CN1CCC(N2CCCCC2)CC1 | 70* | -1 | 1 | 3 | 3 | 21
COc1ccc(CCN=C(C)C2=C(O)C(c3ccccc3)OC2=O)cc1OC (stereo not given) | 74* | -1 | 0 | 12 | 4 | 7
CC(Sc1nnc(-c2ccccc2)o1)C(N)=O (stereo not given) | 24 | -3 | 1 | -38 | nt | nt
Cc1cc(C)cc(N2C(=O)/C(=C/c3ccc(F)cc3)S(=O)(=O)C2c2cccc([N+](=O)[O-])c2)c1 (stereo not given) | 3 | 1 | 0 | 6 | nt | nt
O=C1Nc2ccccc2NC(=O)C2C3c4ccccc4C(c4ccccc43)C12 (stereo not given) | -8 | 1 | 0 | 17 | nt | nt
COc1ccc(CN2CCC(C(=O)N3CCc4ccccc4C3)CC2)c(OC)c1 | 53* | 0 | 0 | 8 | 3 | 11
CC(NC(=O)Cc1ccccc1Cl)c1ccc(F)cc1 (stereo not given) | 58* | -1 | 0 | -4 | 5 | 7
O=C1NCCN(CCc2ccccc2)C1CC(=O)N1CCCN(Cc2cccs2)CC1 (stereo not given) | -2 | 2 | 0 | 1 | nt | nt
Cc1nccn1Cc1ccc(O)c2ncccc12 | 82* | 0 | -2 | 10 | 103* | 101*
CCCS(=O)(=O)N1CCN(Cc2ccc(OC)c(OC)c2)CC1 | 53* | 1 | 0 | 3 | 6 | 17
COc1ccc(S(=O)(=O)NC2CC2)cc1I | 0 | -2 | 0 | -4 | nt | nt
Cn1cc(-c2nc(Nc3ccc(-n4cnc(N5CCOCC5)n4)cc3)ncc2F)cn1 | -4 | -1 | 0 | 22 | nt | nt
Cn1c(=O)n(C)c2cc(C(=O)NC3(c4ccc5c(c4)OCO5)CCCC3)ccc21 | 15 | 0 | 0 | 2 | nt | nt
CCN(Cc1ccccc1)C1CCN(Cc2ccccn2)CC1 | 59* | -1 | 0 | 4 | -10 | 0
Fc1ccccc1N1CCN(Cc2ccccn2)CC1 | 56* | -1 | 0 | -11 | -1 | 10
Nc1c(C(=O)Nc2ccc(Cl)cc2)nnc2cc(-c3ccc(Cl)cc3)nn12 | 82* | 0 | 0 | 5 | 7 | 5
CCOc1cc(CN2CCN(Cc3c[nH]c4ccccc34)CC2)ccc1OC | 60* | 1 | 0 | 15 | -8 | 0
CCSc1nc2c(c(=O)[nH]1)C(c1ccc(O)c(OC)c1)C1=C(CCCC1=O)N2 (stereo not given) | 61* | -1 | 0 | 1 | 0 | 8
CC(C)(C)n1nnnc1C(c1ccc2ncccc2c1)N1CCOCC1 (stereo not given) | 54* | 0 | 0 | -28 | 9 | 5
Cc1ccc(C(=O)COC(=O)c2ccc3c(c2)C(=O)N(c2cccc(NC(=O)c4ccc(Br)cc4)c2)C3=O)cc1C | -3 | -1 | 0 | -6 | nt | nt
COc1ccc(CN(CCCN(C)C)CCCN(C)C)cc1OC | 35 | 0 | 0 | 1 | nt | nt
O=C(COC(=O)/C=C/c1ccco1)COC(=O)/C=C/c1ccco1 | 78* | -1 | 0 | 6 | 63* | -15 | AlphaScreen DR=>7.1
Cc1cc(OC(C)C(=O)N(Cc2ccco2)C2CCS(=O)(=O)C2)ccc1Cl (stereo not given) | 7 | -1 | 0 | 8 | nt | nt
COc1ccc(OC)c(CN2CCN(S(=O)(=O)c3ccc(F)cc3)CC2)c1 | 58* | -1 | 1 | 5 | 12 | 18
SMILES | MITF inh | GPR151 activ | FBW7 activator | TEAD-YAP block | MITF confirm | AS interf ctr | others
CCOC(=O)CNC(=O)c1cc2cc3ccc(C)cc3nc2s1 | -6 | -1 | 0 | -2 | nt | nt
CCCn1c(CCCNC(=O)C(C)C)nc2ccccc21 | -1 | 2 | 0 | 3 | nt | nt
CN(C)CCCNC(=O)c1cccc(CN(C(=O)c2nc3ccc(-c4cn[nH]c4)cc3s2)C2CC2)c1 | 60* | -1 | 1 | -3 | 50* | 14 | AlphaScreen DR=>6.5
COCCNCC(=O)Nc1ccc(N2CCCCC2)cc1 | 61* | 0 | 0 | 3 | -14 | -5
CCn1c2ccccc2c2cc(CN3CCN(Cc4ccccc4F)CC3)ccc21 | 82* | -1 | 0 | 8 | 17 | 19
O=S(=O)(c1ccc2ccccc2c1)N1CCN(Cc2ccncc2)CC1 | 79* | 1 | 0 | 1 | 11 | 0
COC(=O)c1ccccc1S(=O)(=O)N1CCC(CO)(Cc2ccccc2)CC1 | -4 | 0 | 0 | -7 | nt | nt
CS(=O)(=O)NCc1nnc(SCc2ccc(F)cc2)n1-c1ccc(F)cc1 | 7 | 0 | 0 | 11 | nt | nt
COc1ccc(N2CCN(c3nc(Cc4ccccc4)nc4sc5c(c34)CCCC5)CC2)cc1 | 25 | 1 | 0 | 6 | nt | nt
O=C(c1cccnc1)N1CCN(Cc2ccccc2F)CC1 | 56* | -1 | 0 | -1 | 0 | -4
Cc1cccc(CCNC(=O)CN(C)S(=O)(=O)c2cnc[nH]2)c1 | 76* | 0 | 0 | -1 | 10 | 20
CCOC(=O)c1c(-c2ccc(C)cc2)csc1NC(=O)c1ccc(F)cc1 | 8 | 2 | 0 | -3 | nt | nt
Cc1ccc(-c2cnn3c(NCc4cccs4)ccnc23)cc1 | 11 | 0 | 0 | -67 | nt | nt
COc1cc(N)ccc1NC(=O)CSc1ncnc2sc3c(c12)CCCC3 | 79* | 1 | 0 | 6 | 8 | 22
COc1ccc(OC)c(CN2CCN(C(=O)c3ccccc3)CC2)c1 | 40 | -1 | 0 | -11 | nt | nt
CC(C)n1c(-c2cccs2)nc2c(NCc3cccc(C(F)(F)F)c3)ncnc21 | -13 | 3 | 0 | 1 | nt | nt
COCCOC(=O)C1=C(C)NC2=C(C(=O)CC(C)(C)C2)C1c1ccccc1[N+](=O)[O-] (stereo not given) | 0 | 1 | 0 | 10 | nt | nt
OC(COC1CCCc2ccccc21)CN1CCN(Cc2ccc3c(c2)OCO3)CC1 (stereo not given) | 80* | 1 | 0 | -5 | 12 | 10
COc1ccc(Cl)cc1C(=O)NNC(=O)COc1ccc2c(C)cc(=O)oc2c1 | 64* | 2 | 0 | -2 | -10 | -3
